# Assay results from PubChem BioAssay.
# Active and inactive are the calls of the source.
# Tests used:
# Albumin (Bos taurus) = Albumin (Bos taurus) (UniProt P02769); assay: bovine serum albumin binders on microarray, profiling panel, artefact control for SMM control protein annotation, biochemical, small-molecule microarray, Alexa647 label, 635/667 nm fluorescence (AID 1118); details: BSA-A647 binding, fluorescence 635 nm, higher = more signal;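 note: score merges 667 nm emission intensity and signal-to-noise per printed compound spot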
# [1] = small-molecule microarray binders of probe aXIP, primary screen, biochemical, NeuroSMM set, 635/667 nm fluorescence (AID 1119); details: higher = more signal, called active from +8 up or from −8 down;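 note: probe is the protein aXip251-270 applied at 1 µg/mL to compound-printed slides; binding of probe to printed compounds measured as 667 nm fluorescence plus signal to noise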
# [2] = small-molecule binders of probe aNOTCH3, primary screen, biochemical, small-molecule microarray, 635/667 nm fluorescence (AID 1120); details: higher = more signal;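 note: probe is a biotin-tagged antibody raised against NOTCH3 rather than NOTCH3 protein; score merges spot fluorescence near 667 nm with spot signal to noise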
# [3] = small-molecule binders of probe aNOTCH2, primary screen, biochemical, small-molecule microarray, 635/667 nm fluorescence (AID 1121); details: higher = more signal;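 note: score merges feature fluorescence read at 667 nm with its signal to noise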
# [4] = target: Carbonic anhydrase 2 (Homo sapiens) (UniProt P00918); assay: CAII small-molecule binders, profiling panel, biochemical, small-molecule microarray, Alexa647-labelled CAII (AID 1122); details: CAII-A647 binding fluorescence, higher = more signal
# [5] = COS7 lysate on small-molecule microarray, probe aHis, 635 nm (AID 1123); details: COS7 cell lysate, fluorescence, higher = more signal;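 note: z-score combines 667nm fluorescence intensity with signal-to-noise per printed compound spot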
# [6] = compound binding in COS7 lysate, probe aLAP1, primary screen, cell lysate, small-molecule microarray (AID 1124); details: probe aLAP1, fluorescence, higher = more signal;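 note: lysate comes from COS7 cells expressing LAP1 and is applied at 0.3 µg/mL; score merges spot fluorescence near 667 nm with signal-to-noise over triplicate slides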
# Sam68 (KHDRBS1) = assay: Sam68 small-molecule binders, primary screen, biochemical, small-molecule microarray, 635 nm fluorescence (AID 1125); details: small-molecule microarray binding, higher = more signal;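 note: score merges 667 nm channel intensity with signal to noise over triplicate slides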
# [7] = tested on: Chordin-like protein 2 (CHRDL2); assay: CHRDL2 small-molecule binders, primary screen, biochemical, small-molecule microarray, 635 nm fluorescence (AID 1126); details: small-molecule microarray binding, fluorescence 635 nm; higher = more signal;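 note: printed compound slides probed with Chrdl2 protein at 4 µg/mL for 1 h at 4 C; score merges 667 nm emission intensity with signal to noise over three replicate slides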
# [8] = target: Concanavalin-A (Canavalia ensiformis) (UniProt P02866); assay: ConA small-molecule binders, primary screen, artefact control for SMM control protein annotation, biochemical, small-molecule microarray, Alexa647 label, 635 nm (AID 1127); details: ConA-A647 binding fluorescence, higher = more signal;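 note: z combines 667 nm emission intensity with signal-to-noise across three replicate slides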
# [9] = anti-His antibody binders, primary screen, artefact control for SMM control protein annotation, biochemical, small-molecule microarray, 635 nm fluorescence (AID 1128); details: anti-His Alexa647 antibody binding, higher = more signal;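 note: score merges feature fluorescence with signal-to-noise for each printed compound spot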
# [10] = tested on: Human papillomavirus type 1a E7 protein (residues 1-88); assay: HPV1a E7 small-molecule binders, primary screen, biochemical, small-molecule microarray, residues 1-88, 635 nm (AID 1129); details: small-molecule microarray binding, fluorescence 635 nm; higher = more signal
# [11] = target: Focal adhesion kinase 1 (Homo sapiens) (UniProt Q05397); assay: small-molecule microarray binders of FAK, primary screen, biochemical, 635/667 nm fluorescence, BSA, DTT (AID 1130); details: PTK2 binding, 635 nm fluorescence, higher = more signal;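 note: composite of spot emission at 667 nm and signal to noise over triplicate slides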
# [12] = tested on: Fibrinogen (Alexa647-labelled); assay: fibrinogen binders on compound microarrays, profiling panel, artefact control for SMM control-protein annotation, biochemical, small-molecule microarray, 635/667 nm fluorescence (AID 1131); details: fibrinogen-A647 binding fluorescence, higher = more signal;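 note: z-score merges 667 nm fluorescence with per-spot signal-to-noise over triplicate slides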
# [13] = target: Follistatin (Homo sapiens) (UniProt P19883); assay: follistatin binders on small-molecule microarrays, primary screen, biochemical, small-molecule microarray, 635/667 nm fluorescence (AID 1132); details: FST binding, 635 nm fluorescence, higher = more signal
# [14] = target: Fibroblast growth factor 2 (Homo sapiens) (UniProt P09038); assay: FGF2 binders on small-molecule microarrays, primary screen, biochemical, small-molecule microarray, 635/667 nm fluorescence (AID 1133); details: small-molecule microarray binding, FGF2, fluorescence 635/667; higher = more signal
# [15] = mitochondrial membrane potential change in A549 cells, profiling panel, cell-based, JC-1 fluorescence, basal, 24 h, 100 nL (AID 1138); details: higher = more signal;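 note: A549 lung adenocarcinoma cells under basal conditions with no added stimulus; test concentration not given here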
# Lefty1 = Lefty1 binders on small-molecule microarrays, primary screen, biochemical, small-molecule microarray, 635/667 nm fluorescence (AID 1139); details: small-molecule microarray binding, fluorescence 635/667; higher = more signal
# [16] = tested on: wheat germ agglutinin (Triticum aestivum), Alexa647-labelled; assay: wheat germ agglutinin binders on compound microarrays, profiling panel, artefact control for SMM control-protein annotation, biochemical, small-molecule microarray, 635/667 nm fluorescence (AID 1140); details: WGA-A647 binding, 635 nm fluorescence, higher = more signal;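 note: score merges 667 nm feature emission with signal to noise over triplicate slides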
# [17] = target: Luciferin 4-monooxygenase (Photinus pyralis) (UniProt P08659); assay: firefly luciferase enzyme inhibitors, primary screen, biochemical, luminescence, purified enzyme, 2006 set (AID 1141); details: SteadyGlo luminescence, 30 min, higher = more signal, called active from +8 up or from −8 down;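 note: cell-free assay with purified firefly luciferase at 100 ng per well in PBS; test concentration not given here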
# Luciferin 4-monooxygenase (Photinus pyralis), sequence (P08659 whole entry, looked up): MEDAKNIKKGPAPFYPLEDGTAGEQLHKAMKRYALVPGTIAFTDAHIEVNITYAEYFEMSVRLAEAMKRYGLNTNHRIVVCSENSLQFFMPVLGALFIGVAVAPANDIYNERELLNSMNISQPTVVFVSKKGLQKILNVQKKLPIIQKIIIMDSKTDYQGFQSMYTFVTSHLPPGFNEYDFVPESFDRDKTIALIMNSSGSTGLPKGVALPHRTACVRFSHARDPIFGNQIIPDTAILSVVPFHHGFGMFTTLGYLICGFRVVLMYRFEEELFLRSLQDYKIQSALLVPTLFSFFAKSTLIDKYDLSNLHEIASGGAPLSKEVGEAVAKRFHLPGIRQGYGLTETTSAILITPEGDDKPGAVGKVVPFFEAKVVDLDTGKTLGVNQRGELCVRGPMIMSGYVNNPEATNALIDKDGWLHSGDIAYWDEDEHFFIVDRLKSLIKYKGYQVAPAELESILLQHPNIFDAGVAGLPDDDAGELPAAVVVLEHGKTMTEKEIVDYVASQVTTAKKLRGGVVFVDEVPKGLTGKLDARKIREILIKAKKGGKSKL
# Albumin (Bos taurus), sequence (P02769 whole entry, looked up): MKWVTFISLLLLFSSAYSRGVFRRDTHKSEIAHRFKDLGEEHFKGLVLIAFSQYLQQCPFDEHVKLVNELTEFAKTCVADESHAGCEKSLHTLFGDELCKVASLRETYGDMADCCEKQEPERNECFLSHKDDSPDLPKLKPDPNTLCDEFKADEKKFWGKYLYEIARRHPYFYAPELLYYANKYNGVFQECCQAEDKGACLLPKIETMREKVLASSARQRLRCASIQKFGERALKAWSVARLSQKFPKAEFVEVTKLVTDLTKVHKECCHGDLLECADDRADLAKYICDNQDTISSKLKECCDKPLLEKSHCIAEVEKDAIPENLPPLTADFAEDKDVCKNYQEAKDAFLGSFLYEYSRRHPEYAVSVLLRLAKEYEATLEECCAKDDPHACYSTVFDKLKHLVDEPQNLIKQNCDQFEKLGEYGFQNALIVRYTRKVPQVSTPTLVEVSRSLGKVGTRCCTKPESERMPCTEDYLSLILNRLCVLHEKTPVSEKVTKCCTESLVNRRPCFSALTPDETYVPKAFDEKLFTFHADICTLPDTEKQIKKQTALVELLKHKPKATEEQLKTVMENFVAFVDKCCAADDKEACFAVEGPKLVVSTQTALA
# Follistatin (Homo sapiens), sequence (P19883 whole entry, looked up): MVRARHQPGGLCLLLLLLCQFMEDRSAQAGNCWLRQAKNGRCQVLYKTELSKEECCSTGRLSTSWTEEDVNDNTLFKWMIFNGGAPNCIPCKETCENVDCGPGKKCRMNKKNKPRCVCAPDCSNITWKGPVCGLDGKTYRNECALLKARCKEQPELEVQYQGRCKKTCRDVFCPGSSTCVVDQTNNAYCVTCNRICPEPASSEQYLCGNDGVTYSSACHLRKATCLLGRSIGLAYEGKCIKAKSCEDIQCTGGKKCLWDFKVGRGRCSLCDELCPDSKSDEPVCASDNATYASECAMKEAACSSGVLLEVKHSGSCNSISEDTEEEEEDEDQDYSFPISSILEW
# Fibroblast growth factor 2 (Homo sapiens), sequence (P09038 whole entry, looked up): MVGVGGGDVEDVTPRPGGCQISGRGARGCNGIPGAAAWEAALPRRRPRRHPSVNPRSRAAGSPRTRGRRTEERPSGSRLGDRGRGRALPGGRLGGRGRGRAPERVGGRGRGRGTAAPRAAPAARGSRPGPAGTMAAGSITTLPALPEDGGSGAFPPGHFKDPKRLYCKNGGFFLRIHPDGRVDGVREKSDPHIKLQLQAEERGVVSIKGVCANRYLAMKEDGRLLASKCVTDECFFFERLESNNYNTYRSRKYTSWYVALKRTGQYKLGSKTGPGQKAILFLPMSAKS
# Concanavalin-A (Canavalia ensiformis), sequence (P02866 whole entry, looked up): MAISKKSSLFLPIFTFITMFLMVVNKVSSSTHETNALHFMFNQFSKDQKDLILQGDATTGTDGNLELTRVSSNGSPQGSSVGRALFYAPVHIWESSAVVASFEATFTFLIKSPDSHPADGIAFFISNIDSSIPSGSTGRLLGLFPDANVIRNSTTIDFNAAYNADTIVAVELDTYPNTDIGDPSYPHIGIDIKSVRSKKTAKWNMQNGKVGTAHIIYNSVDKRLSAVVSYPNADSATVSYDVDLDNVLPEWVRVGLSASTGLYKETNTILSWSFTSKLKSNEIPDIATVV
# Focal adhesion kinase 1 (Homo sapiens), sequence (Q05397 whole entry, looked up): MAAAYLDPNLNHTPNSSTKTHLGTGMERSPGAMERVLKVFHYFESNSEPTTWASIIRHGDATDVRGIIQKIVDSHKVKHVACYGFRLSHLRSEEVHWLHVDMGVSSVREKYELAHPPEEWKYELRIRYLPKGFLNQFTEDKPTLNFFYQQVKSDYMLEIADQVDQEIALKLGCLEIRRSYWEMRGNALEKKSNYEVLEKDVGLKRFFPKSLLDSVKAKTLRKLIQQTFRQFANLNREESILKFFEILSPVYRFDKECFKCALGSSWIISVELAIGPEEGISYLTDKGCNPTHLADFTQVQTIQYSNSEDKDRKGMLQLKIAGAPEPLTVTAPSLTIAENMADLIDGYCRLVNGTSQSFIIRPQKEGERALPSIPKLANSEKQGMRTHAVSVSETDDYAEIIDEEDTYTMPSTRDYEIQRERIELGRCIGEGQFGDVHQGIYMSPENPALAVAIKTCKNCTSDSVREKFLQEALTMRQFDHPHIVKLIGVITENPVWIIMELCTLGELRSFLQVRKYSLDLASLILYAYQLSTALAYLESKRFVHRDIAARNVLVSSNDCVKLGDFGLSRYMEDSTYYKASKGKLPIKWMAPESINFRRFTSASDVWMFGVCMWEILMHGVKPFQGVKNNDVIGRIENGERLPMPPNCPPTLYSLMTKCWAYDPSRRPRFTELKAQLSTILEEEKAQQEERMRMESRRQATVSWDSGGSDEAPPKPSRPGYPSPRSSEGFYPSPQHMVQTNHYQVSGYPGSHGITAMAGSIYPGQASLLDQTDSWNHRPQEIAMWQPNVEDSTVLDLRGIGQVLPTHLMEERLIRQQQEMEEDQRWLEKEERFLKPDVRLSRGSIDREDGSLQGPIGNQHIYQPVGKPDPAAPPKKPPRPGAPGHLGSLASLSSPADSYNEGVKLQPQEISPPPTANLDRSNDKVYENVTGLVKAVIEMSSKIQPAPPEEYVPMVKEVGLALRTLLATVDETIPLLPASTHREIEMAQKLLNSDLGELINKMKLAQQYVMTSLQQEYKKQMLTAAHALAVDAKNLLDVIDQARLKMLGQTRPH
SMILES,composite z-score (Albumin (Bos taurus)),composite Z-score [1],composite z-score [2],composite z-score [3],composite z-score [4],composite z-score [5],composite z-score [6],composite z-score (Sam68 (KHDRBS1)),composite z-score [7],composite z-score [8],composite z-score [9],composite z-score [10],composite z-score [11],composite z-score [12],composite z-score [13],composite z-score [14],z-score [15],composite z-score (Lefty1),composite z-score [16],z-score [17]
CO[C@H]1COC(=O)CC=C[C@@H](C)[C@H](OC)COC(=O)CCC[C@@H]1C,-0.913,0.0032 (inactive),-0.149,-0.118,-0.601,0.302,0.923,0.0465,1.41,-0.819,0.165,-0.289,-0.735,-0.511,0.776,1.15,-0.738,0.945,-0.173,1.09 (inactive)
C[C@@H]1NC(=O)[C@@H](C)COC(=O)[C@H](C)NC(=O)[C@@H](C)COC1=O,0.591,-0.152 (inactive),-0.0339,-0.0907,0.394,0.1,-0.706,0.769,0.316,0.513,1.08,0.922,0.0556,-0.0769,0.172,1.21,-0.323,0.389,-0.137,0.254 (inactive)
COC(=O)NCC=Cc1nc(CCCO)co1,0.782,0.678 (inactive),-0.0362,-0.153,-0.0958,0.549,0.215,0.559,0.809,0.161,0.53,0.804,-0.0457,0.0947,0.614,0.564,-0.223,0.706,-0.0407,0.604 (inactive)
C=CC[C@@H]1C=C[C@H](ON=C(C)CCN2CCc3nc(-c4ccccc4)c(-c4ccccc4)cc3C2)[C@@H](CO)O1,0.585,0.364 (inactive),-0.0362,-0.0995,0.1,1.6,-0.0995,1.31,0.321,0.967,0.133,0.876,-0.372,0.727,0.787,0.362,2.3,0.736,0.169,-0.118 (inactive)
COC(=O)[C@H](C)NC(=O)CCC1CC(OC(=O)NCc2ccc3c(c2)OCO3)CC2(CCCC(COC(=O)NCc3cccc(C(F)(F)F)c3)O2)O1 (stereo not given in full),0.133,0.298 (inactive),-0.0014,-0.133,0.424,1.08,0.234,1.02,0.301,0.746,0.0275,0.741,0.587,0.387,0.792,0.63,-0.238,1.15,0.613,0.969 (inactive)
CCOC(=O)[C@H](Cc1ccccc1)NC(=O)CCC1CC(OC(=O)NCCc2ccc(F)cc2)CC2(CCCC(COC(=O)NCCc3ccccc3OC)O2)O1 (stereo not given in full),0.667,-0.449 (inactive),-0.0984,-0.14,0.303,1.46,0.854,1.12,0.405,1.09,0.949,1.15,0.165,0.916,0.818,0.888,-0.366,1.11,0.441,0.451 (inactive)
C=CC[C@@H]1C=C[C@H](ON=C2[C@H]3CCn4c(=O)n(-c5ccccc5)c(=O)n4[C@H]3[C@H](O)[C@@H]3O[C@H]23)[C@@H](CO)O1,0.127,-0.227 (inactive),-0.172,-0.101,0.256,-0.143,-0.208,-0.862,0.564,0.535,3.31,-0.542,-0.118,0.626,0.489,0.095,-0.544,0.96,-0.0168,0.845 (inactive)
COc1cccc([C@H]2Oc3ccc(OC)cc3C(=NO[C@@H](C)c3cn([C@H](CO)Cc4ccccc4)nn3)[C@@H]2O)c1,0.874,0.637 (inactive),-0.132,-0.207,-0.0163,0.107,0.664,-0.0592,-0.54,0.373,-2.13,-0.92,-0.104,0.778,-0.476,0.109,-1.09,0.102,0.305,-0.0592 (inactive)
O=C1[C@H]2[C@H]3[C@H](O)[C@H](O)CC(=NOCc4ccccc4)[C@@H]3CC[C@H]2C(=O)N1C[C@@H]1CCCO1,0.0904,-0.207 (inactive),-0.187,-0.0621,-0.026,0.369,0.279,-0.361,0.332,0.603,-0.016,-0.182,0.205,0.237,-0.0829,0.0592,-0.485,-0.0955,-0.396,0.903 (inactive)
CCCCc1nc2c(c3c1C[C@H](C)OC3)CN(CCOc1ccccc1)CC2,0.674,0.202 (inactive),0.058,-0.11,0.221,0.686,0.135,1.06,0.726,0.975,0.818,0.334,-0.117,0.75,0.766,0.913,3.89,1.23,0.38,-1.94 (inactive)
CCOC(=O)[C@H](CC(C)C)NC(=O)CCC1CC(OC(=O)NCc2ccc3c(c2)OCO3)CC2(CCCC(COC(=O)NCC3CCCCC3)O2)O1 (stereo not given in full),0.235,0.189 (inactive),0.31,-0.207,0.368,0.636,0.244,1.32,0.567,0.512,1.18,0.939,-0.217,-0.195,1.18,0.928,0.0853,1.63,0.584,0.885 (inactive)
